108 sequences from PubChem BioAssay AID1508600 (Functional Genomics Laboratory (NCATS/FGL), 2020) can be followed below.

The campaign covered roughly 53,000 sequences. About 3,700 (7%) were called active. The full list was thinned out, with actives kept by preference. Unmarked numbers belong to inactive results.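 How the source made its calls: active means gene knockdowns whose robust z-score for IL-1 alpha signal is at least 2 or at most -2, so actives lie on both sides; inactive means the rest.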

A short description of this experiment: Components of the Cytosolic LPS Sensing Pathway: Gene Identification via Genome-wide siRNA Screen.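 Further: robust z of the log signal after scaling to non-targeting control siRNA wells of the plate.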 To be noted: RAW264.7 macrophages, IL-1a HTRF, actives lie on both sides, screened at 100 nM (by protocol), cells primed 5 h with Pam3CSK4 first. A digest of the protocol:
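RAW264.7; siRNA 100 nM final, RNAiMAX, 48h 37 degrees C; Pam3CSK4 5 h; LipidA + TransIT-TKO 24 h; IL-1a HTRF; CellTiter-Glo viability; robust z vs negative-control median.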
Regarding GGGUGCAAACAAAAUGAUGTT against Pgm1, the z-score was -1.42.

As to GCAUUUGGAAUUUACCAUGTT against Wdr47, the z-score is 1.13.

With GGAAUUAAAUGAACCCAGATT against Arhgap8, the z-score was 2.48 (active).

For CCUUGGAGAGAGAAGACAUTT against Rpp38, the z-score is 0.292.

GCCAUGCUAAUCAAGACGGTT against Gtf2ird2: the z-score was -0.99.

As for GCAUAAGCGAAGAAGAAGUTT against Clk2, the z-score was 0.0795.

Consider CCCUAACUACUUCAUGAAUTT against Paip1, for which the z-score is -2.11 (active).

As to “GGAAUGCUGAAGUAAAAAATT against Olfr1259”, the z-score was -0.808.

For CCGAUUUGGGUCAAUUUUATT against Usf3, the z-score was -0.047.

For the sequence GGUAGCUGUGAUAAAGCAUTT against Pcbd1, the z-score is -1.81.

In the case of GGAACUCACCCUCAGCUUGTT against Tmem260, the z-score was 0.313.

As to GGAAAUGUAGUGAAGGGUGTT against Ndfip2, the z-score is 2.03 (active).

On to GCUUGUUGCCUAGGACCUATT against Eif1ad, for which the z-score was -1.14.

GGAAGAGUGUCUAAAUGUATT against Cbwd1: the z-score is 0.849.

As for GGUCCACAGAUUCUUCUAATT against Zfa-ps, the z-score is -0.761.

Regarding GGCCCGUCACAUGAAGAAGTT against Ip6k3, the z-score is 0.238.

For GCACUUAUACUACUUAGUUTT against Abca8a, the z-score is 2.4 (active).

For the sequence GGCCUCGUCAUUUUACAGGTT against Mcee, the z-score is 0.098.

For GCUGGGAUAUGAAAUCUAUTT against Gprc6a, the z-score was 2.74 (active).

For the sequence GGAGCAUCAUUAUUCUGCATT against Gm527, the z-score is -0.0903.

GCCGAUUCUUCAAUGUGCGTT against Ribc1: the z-score was -0.242.

Take GCUAAAACCCGUUACUUCCTT against Gsta4: the z-score was 0.669.

As to GGACGGUCCUCUUAAAAGATT against Chat, the z-score is -0.394.

For “CCGACCCAAUUAAUGAUCATT against Tlcd2”, the z-score was -1.12.

GCUGGGCUACAAUACAUAUTT against Fgf3: the z-score is -0.0573.

For the sequence GGCAGGAGAAAGGCCUUUUTT against Olfr535, the z-score was 0.123.

Regarding GGUCCAAUGGAUUUUGUUUTT against Pxdc1, the z-score was 2.06 (active).

For the sequence GGUAAACCUGCCAAUUUUGTT against Ovch2, the z-score was 1.54.

In the case of GGAAGUGGAAAAAGUUUAGTT against Brip1, the z-score was 0.442.

Turning to GGCAUACCGUAAAAGUGGCTT against Olfr73, the z-score was -1.95.

For GGGAAAAGGUCAGUGAAGUTT against Fam219b, the z-score is -0.305.

On to GGCUCCUAUAUACUGAUCATT against Olfr1402, for which the z-score is -2.65 (active).

Take GGGCUGACUAUUAUUUCAGTT against Cysltr2: the z-score is -0.107.

Regarding GCCUUCCAGUCAGUGAAAUTT against Foxn1, the z-score is -0.174.

Turning to “GGCCAUUAACCAGUCUAUCTT against Cdhr5”, the z-score was 0.977.

For GCUUGAUGACUCUAAACCUTT against Runx2, the z-score is 1.29.

As to GGCUAAAACUGCACAUAAATT against Pyroxd1, the z-score was -3.43 (active).

CCAAGUUUUUAUGCAGAUATT against Pip5k1b: the z-score was 1.6.

For GGAAGACAUAUUUCAACAGTT against Ehhadh, the z-score was -1.37.

On to GGGCAAACCUUCUAAACUATT against Ttpa, for which the z-score was 0.505.

With GGAAGCACUCAGUGCUCUGTT against Igfbp6, the z-score was 2.06 (active).

Regarding GGGAAUCAUGAUAUGUUUCTT against Tmem186, the z-score was -0.217.

GGUAGAAAAGCUUCUGAAATT against Ap1g1: the z-score is 0.349.

In the case of CGUUCAUGUUGUAAGUAUCTT against Olfr1196, the z-score was 0.461.

GGAGAUGAACAAGGACCUATT against Apoa1: the z-score was 0.717.

Regarding GGAAGACAAAGUCUGGGUGTT against Hpx, the z-score was -0.915.

Take CCCAAUAACAUCUUAAGAUTT against Lyn: the z-score was -0.254.

Consider GGGAAGAGCCCUAAUAUUATT against Aldh1a2, for which the z-score is -0.098.

Take GAGUUCGAUGUUCAGGAGCTT against Ndrg1: the z-score was -0.354.

Turning to GGAUUGCUGUAAAAUACAATT against Cdkn2aipnl, the z-score was 2.16 (active).

For GCCUCAAUAAAUUGUCAGCTT against Slc25a17, the z-score was -0.0131.

With GGACCCAGAGAAGAUCAAATT against Etfrf1, the z-score was 0.514.

For the sequence GCUGUGCAAGCAAUAUCUATT against Hnrnpm, the z-score is 0.423.

With GGAUGAAAUUGUGUUAUCUTT against Snrk, the z-score was -0.371.

Regarding GGCUGGAUACUCAGUGCUATT against Abhd16b, the z-score was 6.41 (active).

As to CCUAUGAGGAGGUACUAAATT against Itih1, the z-score is -0.0512.

As to GGUCAAGGAGUUCAUUCUGTT against Matn2, the z-score was -1.33.

As for GGUAGAAUGUGUGAUACCCTT against Rogdi, the z-score is 0.205.

Turning to GCAUAUCUAUAACAGAGCCTT against Rnase2a, the z-score was -1.23.

In the case of GGAGAUUGGGAUCAAAGCCTT against Mthfd1, the z-score was -1.56.

Take GGCAGACAACGUGUCACCUTT against Aldh1a3: the z-score was -0.883.

As to GCAAAAACCUAUAGGAAAATT against Srpk2, the z-score was 2.27 (active).

Regarding GAUCAUCGGCAUUUUGAACTT against Il4, the z-score is -0.527.

As for CCCACUUGUGGCAGUGUACTT against Stub1, the z-score was 0.818.

With GCUAGUCUACCCAAGUGACTT against Dennd6b, the z-score was 4.35 (active).

Turning to GAUUCUUGUCGCUCAUAGCTT against Vmn1r52, the z-score was -0.535.

As for GCUCCUGUGAUUGAUGCAGTT against Dync1h1, the z-score was 0.528.

On to GCUCAUUCCAGGUAUCUGATT against Fcna, for which the z-score was -1.19.

GCAAUGUGUGGUAAGUAAATT against Zfp738: the z-score was -0.757.

GCUGUUGUUUGCUAGCAAATT against Lipa: the z-score was 0.973.

In the case of CCAUAGUAGCUACCUUGAUTT against Fam107a, the z-score was 0.537.

Consider GGAUAUGAACAAUAGCAUATT against Kcna1, for which the z-score was 2.2 (active).

Consider GCCACCUAAUUUACAAUCUTT against Ccn3, for which the z-score was 0.573.

On to GGAGACUCCUAAGAAGCAGTT against Cc2d1a, for which the z-score was 0.445.

For GGCCUAAAUUGACAAACUUTT against Oga, the z-score is 1.04.

Consider CCGGAAGCUAUUGACCAUUTT against Tmem11, for which the z-score was 3.21 (active).

Take CCGUUUCAUUUCAGGGAGGTT against Phf1: the z-score was 0.307.

Consider GGCUGCUUAGCUUUAAUGGTT against Ccdc177, for which the z-score was -0.674.

On to GGGUAUAUAAGCAGCACCATT against Rdh9, for which the z-score is 0.736.

As for GGCUUAUAUCUGAUUGAUGTT against Rom1, the z-score was -1.17.

Turning to GGACAGCGACAAGAUUCCGTT against Sox4, the z-score is -0.714.

On to CCGCCCGCUCAACACUAAUTT against Zfp36l3, for which the z-score is -2.39 (active).

As for GGAUUUCUCUGCCUGUACUTT against Gdpgp1, the z-score is 0.37.

Consider GGGCUCCACUACCUAAUCATT against Gpr83, for which the z-score was -1.07.

With GGUCAGGUUGCCAAGAAGGTT against Sbds, the z-score was 1.59.

For CCUUCAAGAUAAAUUGACATT against Tango6, the z-score was 0.755.

Take GCGUGGAAGGUCUGAACACTT against Arfgap3: the z-score was 4.18 (active).

GGCCUACAGGACAAAGUUUTT against Comt: the z-score is 0.394.

Take GCCUCAGUUUGAAAUUGUUTT against Tbrg1: the z-score was -0.695.

GGACUGUGAACAACUUUCGTT against Tcim: the z-score was -1.07.

As to GGAAAAUGCUGUCCAGUGGTT against Rdh11, the z-score was -0.858.

Consider GGGCCAACUCAAAACAAAATT against Wdr37, for which the z-score was -0.74.

In the case of GACAAGAACCCGGAUAAUATT against Dnajb2, the z-score was -0.229.

Take CCCAGGUAGUAUACAAGGUTT against Pcdh1: the z-score was 2.42 (active).

With GGUGCUGCUAUUCCUGCACTT against Gpam, the z-score was -2.03 (active).

In the case of GGAAAUCUAUUUCAUUGACTT against Zcchc10, the z-score was 0.956.

As to GGAAUAAUCCCAGAAUCAGTT against Stard6, the z-score was 0.0758.

Turning to GGCAUGGAAUAUGAUGUUATT against Nlrp9b, the z-score is -1.72.

On to GGUGAUUGUUAGAGUUAAATT against Syt4, for which the z-score was 0.934.

Turning to GGUCAUGAAAAUUAAAGCATT against 1110059G10Rik, the z-score was -2.31 (active).

On to GCUAGGUGCUGCUACGAAATT against Tex13c3, for which the z-score was -0.0824.

For the sequence CCACAAUUACCCAGUAUGATT against Olfr498, the z-score was -0.939.

GGUUCCUAAACAUACUUGUTT against Swi5: the z-score is 0.478.

For GGCAGCCCUCAAGUUAAUCTT against Zfp612, the z-score was -0.552.

On to GAUCUAGGACAGCUUAGAUTT against Avpr1b, for which the z-score was -0.955.

With GGAAAUCUAAAAGUCCUCCTT against Il17re, the z-score is 0.2.

For the sequence GGUGUGUUCCCAACUGGUGTT against Olfr1124, the z-score is 2.04 (active).

For the sequence GGUCACUGUAAAAUGAACCTT against Odf2, the z-score was 1.48.
